Here are results for 38 compounds from PubChem BioAssay AID624305 (National Center for Advancing Translational Sciences (NCATS), 2012).

SMILES strings stand for the structures. Records with an inconclusive call do not appear. A number with no mark means an inactive call. Calls of active or inactive are those of the source. The call rests on the fitted dose curve; in most records, active means well fitted activation curve with a large enough effect; inconclusive means small, poorly fitted or top-dose-only effect; inactive means no such curve, though single readings can be large or run the other way.
Potency means the concentration at half of the fitted maximal effect.

The test in a line: qHTS assay for re-activators of p53 using a Luc reporter: Hit Validation. Further: nearly all actives have a fitted effect of over 75% in size. On activation: 0% is about no effect. The following applies: p53-responsive luciferase reporter cells, luminescence, H1299 line expressing heat-sensitive Ala138Val p53; series mostly up to 46.1 µM; activation: at the top concentration. Summed up: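 Hit confirmation with a 1:5 dilution series, at 37 deg C for 24 hrs, in H1299 cells co-expressing temperature-sensitive p53-A138V and p53-responsive luciferase. Nocodazole served as control; luminescence read after 10 min with detection reagent.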
For orientation: In qHTS, concentration-response curves come from the screen itself.
On to `O=C(NCCC1=CCCCC1)c1ccc([N+](=O)[O-])cc1`, for which the Potency was 2.59 µM (active).
Same read-out and setting: in the case of `Cc1cc(C(=O)NC2CCCCC2)c(C)n1-c1ccc(F)cc1` it was 8.2 µM (active).
Regarding `O=C(NNC(=O)c1ccc(Cl)cc1Cl)c1ccncc1`, the activation was -28.8% [at 9.22 µM].
`Cc1occc1C(=O)NNC(=S)Nc1ccccc1C(F)(F)F`: the Potency was 13 µM (active).
For the compound `COCCn1c(SCC(=O)Nc2ccc(N3CCOCC3)cc2)nc2ccccc21`, the “activation” value is 7.81%.
On to `O=C(NC12CC3CC(CC(C3)C1)C2)c1ccc(-c2cccc(Cl)c2)o1`, for which the Potency is 23.1 µM (active).
On to `N#C/C(=C\c1ccc(OCc2ccc(Br)cc2)cc1)C(=O)Nc1cccc(C(=O)O)c1`, for which the Potency is 2.91 µM (active).
On to `COc1ccc(S(=O)(=O)NC2CC(C)(C)NC(C)(C)C2)c2ccccc12`, for which the “activation” value is -12%.
Take `O=C(CNc1ccccc1)N/N=C/c1c[nH]c2ccccc12`: the “activation” value was 25.5%.
For `O=c1c2ccccc2oc2ccc(-c3ccc4cc[nH]c4c3)cc12`, the Potency was 0.411 µM (active).
In the case of `c1cnc2c(OCc3nc4ccccc4[nH]3)cccc2c1`, the Potency is 6.51 µM (active).
Regarding `CCCCC(=O)Nc1cccc(NC(=S)NC(=O)Cc2ccccc2)c1`, the “activation” value is -23.4%.
`O=C(NCc1ccco1)c1noc2c1CCCC2`: the “activation” value was 56.8%.
`NC(=O)c1ccc(-n2c(CCC(=O)O)ccc2-c2cccs2)cc1`: the “activation” value is -8.33%.
On to `Cc1cccc(NC(=O)c2ccccn2)c1C`, for which the Potency was 14.6 µM (active).
The same measure, in the same setting: in the case of `CC(=O)OCC(=O)Nc1ccc(N=Nc2ccccc2)cc1` it was 0.651 µM (active); in that of `COC(=O)c1ccc(/C=C/c2ccc3cccc(OC(C)=O)c3n2)cc1`, 2.91 µM (active).
On to `CCOc1ccc(-c2cnc3ccccc3n2)cc1`, for which the “activation” value is -85.9%.
On the same count and under the same terms, next, `Cn1ncc([N+](=O)[O-])c1C(=O)Nc1ccc(C2CCCCC2)cc1`: 24%.
Take `Cc1cc(C(=O)Nc2ccc(Br)cn2)sc1C`: the Potency is 2.06 µM (active).
As to `COc1ccc(CCC(=O)Nc2ccc(-c3noc(-c4ccc(OC)c(OC)c4)n3)cc2)cc1`, the “activation” value is 28.1%.
Consider `O=C(NCCN1CCOCC1)c1cc(-c2cccs2)on1`, for which the Potency is 23.1 µM (active).
As for `CCOc1ccc(OCCSc2nc3ccccc3n2CC(=O)O)cc1`, the “activation” value was -1.04%.
For `NNc1nc(NCc2ccccc2)nc(N2CCOCC2)n1`, the “activation” value is -7.29%.
For the compound `CN(C)CCN(CC1CCCN(Cc2ccccc2F)C1)C(=O)c1ccc(F)cc1` (stereo not drawn), the “activation” value is 6.77%.
On to `Brc1c(CSc2nc3ccccc3s2)nc2ncccn12`, for which the Potency is 9.2 µM (active).
`O=C(c1ccc(N2CCN(S(=O)(=O)c3ccccc3)CC2)c([N+](=O)[O-])c1)N1CCOCC1`: the “activation” value was 17.2%.
As for `Cc1ccc2nc(-c3ccc(NC(=O)COC(=O)c4ccc(Br)o4)cc3)sc2c1`, the Potency was 0.0517 µM (active).
Consider `CCOc1ccc2c(c1)C(=NNC(=O)c1ccncc1)c1cc(OCC)ccc1-2`, for which the “activation” value was 18.2%.
For the compound `Cc1ccc(NC(=O)/C(Cl)=C/c2ccccc2)cc1C`, the Potency was 2.06 µM (active).
With `CCOCCCNc1nc2c([nH]1)c(=O)n(C)c(=O)n2C`, the “activation” value is 6.25%.
Regarding `COc1cccc(/C=C2\Oc3ccc(O)cc3C2=O)c1O`, the “activation” value was -18.8%.
For the compound `O=c1oc(-c2ccc(O)c(O)c2)cc2cc(O)cc(O)c12`, the Potency is 11.6 µM (active).
For the compound `COc1ccc(C2=NN(C(C#N)c3ccc(OC)cc3)C(c3ccccc3)C2)cc1` (stereo not drawn), the Potency is 14.6 µM (active).
Regarding `COc1ccccc1C(=O)NC(=S)NNC(=O)c1sc2ccccc2c1Cl`, the “activation” value is 43.8%.
Same read-out and setting: next, `CCOC(=O)c1cc(-c2ccccc2)sc1NC(=O)CC`: -17.2%.
Turning to `COCCCN(C(C)=O)c1nc(-c2ccc(OC)cc2)cs1`, the Potency is 2.31 µM (active).
The same measure, in the same setting: in the case of `NC(N)=Nc1nc(C2COc3ccccc3O2)cs1` (stereo not drawn) it was 4.11 µM (active).
